Drawing on PubChem BioAssay, this text covers composite z-score and z-score for 5 compounds.

Experiment [1] is described as follows: small molecules captured by biotinylated probe aFSTL3 – biochemical, small-molecule microarray, fluorescence 635/667, stem cell growth factor project, primary screen (AID 1064).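 Also: measures binding of the biotinylated anti-FSTL3 antibody to printed compounds.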 Conditions: higher = more signal.
Experiment [2] can be described thus: binders from COS7 lysate, DM2A8 probe, primary screen, torsin A project, cell lysate, small-molecule microarray, fluorescence 635/667 (AID 1065). Conditions: higher = more signal, COS7 lysate expressing mutant human TOR1A.
Experiment [3] can be described thus: small molecules captured by biotinylated probe aFGF2 – biochemical, small-molecule microarray, fluorescence 635/667, stem cell growth factor project, primary screen (AID 1067).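 Also: measures binding of biotinylated aFGF2 protein to printed compounds on slides; z-score merges feature fluorescence and signal-to-noise across triplicate slides.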 To be noted: higher = more signal.
The nature of experiment [4]: small molecules captured by biotinylated probe aFGF10 – biochemical, small-molecule microarray, fluorescence 635/667, stem cell growth factor project, primary screen (AID 1071).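 Also: score merges 667 nm spot intensity and signal to noise from triplicate slides.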 To be noted: higher = more signal.
Experiment [5] addresses Neurogenic locus notch homolog protein 2 (Homo sapiens) (UniProt Q04721). The experiment is described as follows: small molecules binding Notch2 protein – biochemical, small-molecule microarray, 635 nm fluorescence, stem cell growth factors, primary screen (AID 1073). To be noted: higher = more signal.
For experiment [6], the target named is Pro-neuregulin-1, membrane-bound isoform (Homo sapiens) (UniProt Q02297). As to the kind of experiment: small molecules binding neuregulin-1 protein – biochemical, small-molecule microarray, fluorescence 635/667, psychiatric disease protein project, primary screen (AID 1075).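 Also: score combines 667 nm spot fluorescence with signal to noise.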 To be noted: NRG1 binding, 635 nm fluorescence, higher = more signal.
Experiment [7] has as its system Neuregulin-1 EGF-like domain. As to the kind of experiment: small molecules binding NRG1 EGF domain – biochemical, small-molecule microarray, 635 nm fluorescence, primary screen (AID 1081).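 Also: binding of the protein to compounds printed on small-molecule microarray slides.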 Conditions: higher = more signal.
A short description of experiment [8]: FRG1 expression reporter modulators in myotubes – cell-based, C2C12 myotubes, firefly/Renilla luciferase, luminescence, FRG1 inhibition for FSHD, primary screen (AID 1084). Conditions: FRG1 promoter luciferase, higher = more signal, called active from +8 up or from −8 down.
Experiment [9] is described as follows: small molecules captured by biotinylated probe aFST – biochemical, small-molecule microarray, fluorescence 635/667, stem cell growth factor project, primary screen (AID 1086).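 Also: score merges 667 nm fluorescence with signal-to-noise of each printed compound spot.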 To be noted: higher = more signal.
A short description of experiment [10]: binders of probe aHhip on microarray, primary screen, stem cell growth factor project, biochemical, small-molecule microarray, fluorescence 635/667 (AID 1087).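 Also: score merges spot fluorescence at 667nm with spot signal to noise ratio.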 To be noted: higher = more signal.
Experiment [11] relates to PRMT1 (protein arginine N-methyltransferase 1). The experiment is described as follows: small molecules binding arginine methyltransferase PRMT1 – biochemical, small-molecule microarray, 635 nm fluorescence, primary screen (AID 1088).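 Also: binding of Prmt1 protein to compounds spotted on small-molecule microarray slides.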 To be noted: higher = more signal.
Experiment [12] in a line: growth effects on S. cerevisiae YJM789 – YJM789 clinical isolate, OD600, 24 h, basal, primary screen (AID 1089).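 Also: growth of clinical yeast isolate S. cerevisiae YJM 789 seeded 1000 cells per well; test concentration not given here.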 Conditions: higher = more signal, called active from +8 up or from −8 down.
The nature of experiment [13]: S. pombe growth modifiers, basal conditions – strain 972, OD600, 24 h, no modulator, primary screen (AID 1090).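 Also: basal condition with compound alone and no growth modifier present; test concentration not given here.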 To be noted: S. pombe 972 growth, higher = more signal, called active from +8 up or from −8 down.
Experiment [14] in a line: budding yeast growth modifiers under rapamycin – strain BY4716, OD600, 96 h, primary screen (AID 1091). Also: test concentration not given here. To be noted: S. cerevisiae BY4716 + rapamycin, higher = more signal, called active from +8 up or from −8 down.
The target in experiment [15] is Torsin-1A-interacting protein 2 (Homo sapiens) (UniProt Q8NFQ8). As to the kind of experiment: small molecules binding lysate-expressed LULL1 – cell lysate, human LULL1 lysate, 635/667 nm fluorescence, primary screen (AID 1092).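 Also: probe is lysate of COS7 cells overexpressing human LULL1; score merges per-feature 667 nm fluorescence with signal-to-noise.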 Conditions: small-molecule microarray, hLULL1 lysate binding, 635 nm fluorescence; higher = more signal.
Experiment [16] can be described thus: optical density change of DRC41 E. coli – strain DRC41, OD650, 24 h, E. coli filamentation project, primary screen (AID 1093).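 Also: MC1000 strain lacking acrAB efflux and sulA so SOS filamentation is blocked; test concentration not given here.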 To be noted: E. coli DRC41 growth, higher = more signal, called active from +8 up or from −8 down.
Experiment [17] in a line: probe aLefty2 binding to arrayed compounds – biochemical, biotinylated probe, 635/667 nm fluorescence, primary screen (AID 1094).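 Also: score merges spot fluorescence near 667 nm with spot signal-to-noise ratio.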 To be noted: small-molecule microarray, higher = more signal.
Experiment [18] has as its system Noggin (protein binding on small-molecule microarray). As to the kind of experiment: small molecules binding Noggin protein – biochemical, 635/667 nm fluorescence, primary screen (AID 1095).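 Also: score merges 667 nm feature fluorescence with signal to noise over triplicate slides.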 Conditions: 635 nm fluorescence, higher = more signal.
In experiment [19] the target is Neurogenic locus notch homolog protein 3 (Homo sapiens) (UniProt Q9UM47). As to the kind of experiment: small molecules binding NOTCH3 protein – biochemical, 635/667 nm fluorescence, primary screen (AID 1096). Conditions: small-molecule microarray, 635 nm fluorescence, higher = more signal.
A short description of experiment [20]: probe aEGFR binding to arrayed compounds – biochemical, biotinylated probe, 635/667 nm fluorescence, primary screen (AID 1097).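 Also: probe is a biotinylated anti-EGFR antibody binding compounds printed on slides; score combines fluorescence near 667 nm and signal to noise of each spot.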 Conditions: small-molecule microarray, higher = more signal.

The source made the active and inactive calls.

Sequence of Torsin-1A-interacting protein 2 (Homo sapiens) (Q8NFQ8 whole entry, looked up): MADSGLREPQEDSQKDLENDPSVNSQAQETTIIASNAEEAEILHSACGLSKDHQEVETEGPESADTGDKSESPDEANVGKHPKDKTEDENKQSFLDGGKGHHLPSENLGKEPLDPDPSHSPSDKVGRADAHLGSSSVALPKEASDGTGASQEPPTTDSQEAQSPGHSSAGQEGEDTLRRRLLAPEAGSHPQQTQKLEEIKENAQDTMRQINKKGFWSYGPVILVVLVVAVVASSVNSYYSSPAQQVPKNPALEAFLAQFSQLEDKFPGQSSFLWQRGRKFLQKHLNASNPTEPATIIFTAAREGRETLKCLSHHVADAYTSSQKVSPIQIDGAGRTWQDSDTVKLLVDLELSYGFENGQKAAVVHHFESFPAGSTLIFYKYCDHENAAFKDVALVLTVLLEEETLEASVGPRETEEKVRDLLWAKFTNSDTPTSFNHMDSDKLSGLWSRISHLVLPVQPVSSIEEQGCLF
Sequence of Pro-neuregulin-1, membrane-bound isoform (Homo sapiens) (Q02297 whole entry, looked up, the tested form may be a part, canonical isoform): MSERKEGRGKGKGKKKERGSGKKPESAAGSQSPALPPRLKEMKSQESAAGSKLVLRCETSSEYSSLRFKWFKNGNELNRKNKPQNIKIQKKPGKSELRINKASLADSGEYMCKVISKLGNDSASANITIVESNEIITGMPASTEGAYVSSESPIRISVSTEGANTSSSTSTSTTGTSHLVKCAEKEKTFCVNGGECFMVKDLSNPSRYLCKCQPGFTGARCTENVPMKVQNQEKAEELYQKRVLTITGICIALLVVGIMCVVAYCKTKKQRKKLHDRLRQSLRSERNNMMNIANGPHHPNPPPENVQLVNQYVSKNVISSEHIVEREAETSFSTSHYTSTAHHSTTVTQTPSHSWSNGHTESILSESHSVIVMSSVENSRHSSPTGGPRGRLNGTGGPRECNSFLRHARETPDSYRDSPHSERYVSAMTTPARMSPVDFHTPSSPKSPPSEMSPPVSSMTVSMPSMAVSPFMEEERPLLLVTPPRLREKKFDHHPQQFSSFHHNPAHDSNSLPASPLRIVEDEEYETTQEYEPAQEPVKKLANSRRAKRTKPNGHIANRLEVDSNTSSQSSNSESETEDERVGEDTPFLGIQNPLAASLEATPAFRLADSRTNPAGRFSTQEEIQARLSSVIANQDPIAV
Sequence of Neurogenic locus notch homolog protein 3 (Homo sapiens) (Q9UM47 whole entry, looked up): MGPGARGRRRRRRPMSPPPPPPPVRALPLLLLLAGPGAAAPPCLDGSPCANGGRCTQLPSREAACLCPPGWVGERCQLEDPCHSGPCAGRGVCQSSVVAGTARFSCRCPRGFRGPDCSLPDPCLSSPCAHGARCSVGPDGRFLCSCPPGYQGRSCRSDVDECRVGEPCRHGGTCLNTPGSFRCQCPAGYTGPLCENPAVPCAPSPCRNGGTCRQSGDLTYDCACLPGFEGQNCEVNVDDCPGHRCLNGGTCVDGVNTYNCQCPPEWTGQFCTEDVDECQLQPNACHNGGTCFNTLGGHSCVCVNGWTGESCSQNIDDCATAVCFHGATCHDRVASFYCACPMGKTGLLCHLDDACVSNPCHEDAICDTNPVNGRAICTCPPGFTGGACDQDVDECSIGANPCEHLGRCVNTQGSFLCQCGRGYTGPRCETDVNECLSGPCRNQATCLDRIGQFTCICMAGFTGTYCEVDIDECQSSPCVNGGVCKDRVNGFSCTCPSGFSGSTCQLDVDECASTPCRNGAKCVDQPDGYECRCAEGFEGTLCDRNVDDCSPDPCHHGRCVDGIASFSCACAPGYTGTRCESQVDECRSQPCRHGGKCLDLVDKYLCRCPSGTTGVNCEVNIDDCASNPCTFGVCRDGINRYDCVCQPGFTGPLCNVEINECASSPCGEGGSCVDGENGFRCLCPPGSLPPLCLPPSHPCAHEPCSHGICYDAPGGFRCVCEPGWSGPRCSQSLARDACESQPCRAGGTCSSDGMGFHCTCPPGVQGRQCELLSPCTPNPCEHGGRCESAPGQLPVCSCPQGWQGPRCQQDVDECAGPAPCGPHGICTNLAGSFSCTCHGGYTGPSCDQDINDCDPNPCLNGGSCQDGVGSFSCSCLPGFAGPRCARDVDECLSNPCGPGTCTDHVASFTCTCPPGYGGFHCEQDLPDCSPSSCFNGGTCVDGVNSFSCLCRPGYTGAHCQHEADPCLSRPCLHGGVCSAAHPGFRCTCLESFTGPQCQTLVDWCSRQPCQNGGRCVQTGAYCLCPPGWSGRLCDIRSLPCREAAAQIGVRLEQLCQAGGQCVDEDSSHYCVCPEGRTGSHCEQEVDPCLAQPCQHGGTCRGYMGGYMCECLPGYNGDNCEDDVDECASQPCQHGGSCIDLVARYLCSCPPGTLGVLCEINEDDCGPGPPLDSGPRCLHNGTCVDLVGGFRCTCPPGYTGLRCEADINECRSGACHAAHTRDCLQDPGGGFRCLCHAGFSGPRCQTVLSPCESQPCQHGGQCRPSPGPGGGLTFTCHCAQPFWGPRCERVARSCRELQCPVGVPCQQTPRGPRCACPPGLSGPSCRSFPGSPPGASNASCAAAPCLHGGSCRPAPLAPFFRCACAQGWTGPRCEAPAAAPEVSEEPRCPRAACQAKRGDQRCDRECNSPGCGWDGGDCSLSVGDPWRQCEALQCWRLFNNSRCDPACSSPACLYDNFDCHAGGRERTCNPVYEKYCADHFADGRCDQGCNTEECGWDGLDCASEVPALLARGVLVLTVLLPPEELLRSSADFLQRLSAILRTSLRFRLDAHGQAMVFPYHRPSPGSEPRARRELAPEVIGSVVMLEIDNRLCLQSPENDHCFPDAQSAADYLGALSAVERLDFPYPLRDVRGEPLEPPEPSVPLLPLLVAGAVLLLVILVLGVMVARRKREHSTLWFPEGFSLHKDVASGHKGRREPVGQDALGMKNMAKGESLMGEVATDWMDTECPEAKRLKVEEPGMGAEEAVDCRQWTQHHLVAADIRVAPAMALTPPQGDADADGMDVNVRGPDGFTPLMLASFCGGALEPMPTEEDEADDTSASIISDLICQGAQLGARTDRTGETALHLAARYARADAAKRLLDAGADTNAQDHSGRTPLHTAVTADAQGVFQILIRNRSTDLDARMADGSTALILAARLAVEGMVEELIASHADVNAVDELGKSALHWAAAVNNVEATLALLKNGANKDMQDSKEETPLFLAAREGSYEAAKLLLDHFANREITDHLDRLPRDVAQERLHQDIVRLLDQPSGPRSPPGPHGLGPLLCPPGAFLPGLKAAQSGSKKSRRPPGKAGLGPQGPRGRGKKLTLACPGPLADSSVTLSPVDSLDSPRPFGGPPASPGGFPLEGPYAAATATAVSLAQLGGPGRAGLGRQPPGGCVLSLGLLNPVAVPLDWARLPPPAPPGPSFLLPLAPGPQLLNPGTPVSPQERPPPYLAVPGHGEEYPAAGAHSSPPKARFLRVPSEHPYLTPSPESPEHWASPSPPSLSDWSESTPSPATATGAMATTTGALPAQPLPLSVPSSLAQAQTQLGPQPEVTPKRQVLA

Regarding `COCCCNC(=O)[C@]1(Cc2ccccc2CN=[N+]=[N-])N=C(c2ccc(OCCCO)cc2)O[C@@H]1c1ccccc1`, the composite z-score in [1] was -0.254; in experiment [2], 1.19; in experiment [3], 0.0788; in experiment [4], 0.627; in experiment [5] it was 1.09; in experiment [6], 0.969. For the same compound, the composite z-score in experiment [7] was 1.12; in experiment [9], 1.03; in [10], -0.0645; in experiment [11], 0.972; in [15], 2.67; in experiment [17], -0.0819. The composite z-score in experiment [18] was determined as 0.348; in [19], 0.599; in [20] it was 0.0316. The z-score in experiment [8] was -3.73 (inactive); in experiment [12] it was -0.212 (inactive); in [13], -0.0448 (inactive); in [14], 30.9 (active); in experiment [16], 1.01 (inactive).

With `[N-]=[N+]=NCc1ccccc1C[C@@]1(C(N)=O)N=C(c2ccc(OCCCO)cc2)O[C@@H]1c1ccccc1CN=[N+]=[N-]`, the composite z-score in [1] is 0.517; in experiment [2], -0.186; in [3], -0.0469; in [4], 0.972; in experiment [5], 1.53; in experiment [6], 1.01. The composite z-score in [7] is 1.19; in [9] it was 0.544; in [10], -0.0645; in experiment [11], 1.22; in experiment [15], 2.94; in experiment [17] it was 0.123. Besides, the composite z-score in [18] was -0.0392; in [19] it was 0.808; in [20], 0.263. In addition, the z-score was 1.56 (inactive) in [8]; 0.656 (inactive) in [12]; -0.0127 (inactive) in experiment [13]; 0.0339 (inactive) in experiment [14]; 0.585 (inactive) in experiment [16].

As for `COCCOC(=O)N1C(=O)[C@@]2(c3cc(C#CC4(O)CCCCCC4)ccc31)[C@H](C(=O)N1CCCCCCC1)[C@H]1C(=O)O[C@H](c3ccccc3)[C@H](c3ccccc3)N1[C@@H]2c1ccc(OCCO)cc1`, the composite z-score came out at 3.43 in experiment [1]; 1.62 in experiment [2]; 0.79 in experiment [3]; 1.2 in experiment [4]; 1.26 in experiment [5]; 2.18 in [6]. Besides, the composite z-score in [7] was 1.24; in experiment [9] it was 3.29; in experiment [10], 1.77; in [11], 1.53; in experiment [15] it was 3.7; in experiment [17], 1.77. Also, the composite z-score in [18] was determined as 1.89; in experiment [19], 1.03; in experiment [20] it was 0.757. The z-score in experiment [8] was -3.21 (inactive); in [12], 0.474 (inactive); in [13] it was 0.638 (inactive); in experiment [14], 2.39 (inactive); in experiment [16], 1.82 (inactive).

As for `COc1cc(OC)c(C(O)C2C=CC3C(=O)N(c4ccccc4)C(=O)C3N2Nc2ccc(C#N)cc2)cc1Br` (stereo not given), the composite z-score was 1.03 in experiment [1]; -0.223 in experiment [2]; 0.353 in experiment [3]; 1.17 in experiment [4]; 1.31 in experiment [5]; 1.75 in experiment [6]. Besides, the composite z-score in experiment [7] is 1.34; in experiment [9], 1.73; in experiment [10], 0.219; in experiment [11], 0.977; in experiment [15], 2.64; in experiment [17], 0.929. In addition, the composite z-score in experiment [18] was -0.109; in experiment [19], 1.15; in [20], 0.621. Besides, the z-score in [8] was -0.647 (inactive); in experiment [12] it was -0.459 (inactive); in experiment [13] it was 1.86 (inactive); in [14] it was -0.772 (inactive); in [16] it was -0.409 (inactive).

For `Cc1ccc(S[C@]2(C(=O)O)CC(=O)N(Cc3ccccc3Cl)[C@@H]2c2ccc(CO)cc2)cc1`, the composite z-score in experiment [1] was 0.96; in experiment [2], -0.614; in experiment [3], -0.113; in [4], 0.449; in experiment [5], -0.72; in [6] it was 0.103. Moreover, the composite z-score was -0.408 in experiment [7]; -0.172 in experiment [9]; -0.0994 in experiment [10]; -0.164 in experiment [11]; 2.95 in experiment [15]; 0.0069 in [17]. Also, the composite z-score in experiment [18] is -1.46; in [19], -0.944; in [20], -0.119. Also, the z-score is -0.917 (inactive) in [8]; -0.0285 (inactive) in experiment [12]; -1.31 (inactive) in experiment [13]; 0.644 (inactive) in experiment [14]; -0.0647 (inactive) in [16].
